Screening results (PubChem)
A selection: hits, their analogues and other compounds. The true share with any hit is near 14%.
USP17 inh – blocks human USP17 ubiquitin-rhodamine cleavage; AID 1645855; actives 6.5% (n = 47,000); purified USP17, Ub-rhodamine cleavage fluorescence, 3 h; A8MUK1; inhibition, % at 50 µM
USP28 inh – human USP28 deubiquitinase inhibition; Q96RU2; purified USP28, Ub-rhodamine cleavage fluorescence, 30 min; inhibition, % at 25 µM; actives 3% (n = 47,000)
USP8 inh – human USP8 deubiquitinase inhibition | actives 4.2% (n = 47,000) | P40818 | inhibition, % at 20 µM | purified USP8, Ub-rhodamine cleavage fluorescence, 30 min | AID 1645853
Target sequence (P40818 whole entry, looked up): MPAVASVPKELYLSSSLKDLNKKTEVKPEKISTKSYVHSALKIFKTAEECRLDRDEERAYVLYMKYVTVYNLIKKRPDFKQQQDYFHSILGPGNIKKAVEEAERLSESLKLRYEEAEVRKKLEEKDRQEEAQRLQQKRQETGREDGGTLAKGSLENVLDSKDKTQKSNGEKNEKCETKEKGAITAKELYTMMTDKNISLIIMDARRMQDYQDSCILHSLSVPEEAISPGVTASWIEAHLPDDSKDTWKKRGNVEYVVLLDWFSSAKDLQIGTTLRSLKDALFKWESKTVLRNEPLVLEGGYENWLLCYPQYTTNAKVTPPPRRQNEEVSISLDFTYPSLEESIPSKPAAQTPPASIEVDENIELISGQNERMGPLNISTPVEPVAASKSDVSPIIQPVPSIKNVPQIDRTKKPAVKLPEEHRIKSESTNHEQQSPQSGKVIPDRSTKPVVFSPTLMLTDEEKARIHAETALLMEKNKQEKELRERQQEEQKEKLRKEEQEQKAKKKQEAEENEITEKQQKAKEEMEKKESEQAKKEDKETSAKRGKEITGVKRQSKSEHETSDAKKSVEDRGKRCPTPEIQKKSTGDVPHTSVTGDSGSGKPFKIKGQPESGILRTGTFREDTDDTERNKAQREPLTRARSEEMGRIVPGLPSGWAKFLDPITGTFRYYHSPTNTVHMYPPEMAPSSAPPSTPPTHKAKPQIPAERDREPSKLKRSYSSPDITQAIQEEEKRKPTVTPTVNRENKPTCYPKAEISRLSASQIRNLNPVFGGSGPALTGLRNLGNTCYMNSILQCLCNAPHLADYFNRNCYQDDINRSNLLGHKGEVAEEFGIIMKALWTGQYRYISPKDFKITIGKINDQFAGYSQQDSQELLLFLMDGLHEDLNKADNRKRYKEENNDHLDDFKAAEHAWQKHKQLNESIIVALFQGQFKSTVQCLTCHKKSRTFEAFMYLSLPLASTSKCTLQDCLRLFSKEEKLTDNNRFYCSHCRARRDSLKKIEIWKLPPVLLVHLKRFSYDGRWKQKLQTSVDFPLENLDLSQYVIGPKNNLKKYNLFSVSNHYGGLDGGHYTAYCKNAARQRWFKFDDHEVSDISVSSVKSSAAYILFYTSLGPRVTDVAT
USP30 inh – inhibitors of human USP30 deubiquitinase; Q70CQ3; purified USP30, Ub-rhodamine cleavage fluorescence; inhibition, % at 25 µM; actives 5.3% (n = 47,000); AID 1645860
Numbers without * were called inactive; i = inactive; · = no result given. Cut-off read from the data, not from the text of the source: active = inhibition above about 30%; inactive = the rest.

SMILES | USP17 inh | USP28 inh | USP8 inh | USP30 inh
O=C(Cc1ccccc1[N+](=O)[O-])Nc1cnn(Cc2ccc(F)cc2)c1 | -28.4 | -9.0 | -142.6 | 31.7*
O=S1(=O)CCN(Cc2cccnc2)c2c(Oc3ccccc3)nc(F)c(Cl)c21 | 15.5 | 13.1 | 21.0 | 11.1
Cc1cc(C)cc(-n2ccn3c(CCC(=O)NCc4cccnc4)nnc3c2=O)c1 | 0.1 | -4.6 | -1.8 | -2.9
Cc1cccc(NC(=O)CCc2nnc3c(=O)n(-c4cccc(F)c4)ccn23)c1 | 6.5 | 4.1 | 37.8* | -0.9
Cc1ccc(C)c(NC(=O)Cn2cc(C(=O)C3CC3)c3ccccc32)c1 | 62.4* | 57.0* | 92.9* | 75.8*
O=C(CNC(=O)c1cccc(F)c1)Nc1nc2ccccc2[nH]1 | 63.6* | 21.7 | 3.0 | 38.8*
COc1cccc(-c2cc(C(F)(F)F)c3c(-c4ccccc4)nn(-c4ccccc4)c3n2)c1 | -28.9 | -16.0 | -5.1 | -29.8
O=C1c2c(O)cccc2C2(Oc3cccc4cccc(c34)O2)C2OC12 (stereo not given) | 98.2* | 59.9* | 84.1* | 32.9*
CC1(C)OC2=C(C(=O)c3cc(O)cc(O)c3C2=O)c2cc(CO)c(O)cc21 | 81.8* | 27.1 | 10.4 | -0.1
Cc1nc2cc(-c3nccn3C)nn2c(N2CCC(O)(c3ccccc3F)CC2)c1C | 33.8* | 2.1 | 0.0 | -4.8
C=C1CCC[C@]2(C)C[C@H]3OC(=O)[C@H](CNCCc4ccccc4OC)C3CC12 (stereo not given in full) | 7.3 | 11.0 | 3.3 | 47.5*
O=C(Nc1ccccc1-c1nc2ccccc2[nH]1)c1sc2ccccc2c1Cl | 83.2* | -5.9 | 59.2* | 3.9
Cc1ccc(C)c(Cn2nnc3c(=O)[nH]c(C4CCN(S(=O)(=O)c5ccc(S(=O)(=O)NC6CCCC6)cc5)CC4)nc32)c1 | -7.8 | 20.9 | -17.9 | -0.7
CCc1ccc(NC(=O)Cc2nc(-c3ccc(O)cc3O)cs2)cc1 | 37.5* | · | -22.7 | ·
CCNc1nc(N2CCCCCC2)nc(-n2cnc(SC)n2)n1 | 10.6 | 19.9 | 5.3 | 30.4*
COc1ccc(OCC(=O)Nc2nnc3n2CCCS3)cc1 | -11.5 | -14.8 | -28.9 | -11.3
Cc1cnc(C(=O)N2CCC[C@@H]3NC(=O)c4ccccc4OCC/C=C/C[C@@H]32)cn1 | 0.1 | 45.0* | 7.9 | -14.9
COc1ccccc1NC(=O)c1nc(-c2cn(-c3ccc(F)cc3)nn2)no1 | · | -11.3 | 57.1* | -2.9
Cc1ccc(Nc2c(-c3ccccc3O)nc3c[n+](CC(N)=O)ccn23)cc1 | -63.8 | -81.4 | 36.5* | -224.3
O=C(Cc1nnc(NC(=O)Nc2ccccc2Cl)s1)NCc1ccccc1 | -133.0 | -107.6 | -46.5 | i
O=C(COC(=O)c1ccc(F)cc1)Nc1ccc2[nH]c(=O)[nH]c2c1 | 29.0 | 23.3 | -3.7 | 13.6
O=C(NCCCN1CCCC1)c1ccc(CS(=O)(=O)c2ccc(Br)cc2)o1 | 39.7* | -5.7 | -3.5 | -23.8
O=C1CCC(=O)NCCCCCN(O)C(=O)CCC(=O)NCCCCCN(O)C(=O)CCC(=O)NCCCCCN1 | 13.0 | 17.7 | 9.1 | 44.3*
N#Cc1cccc(C(=O)Nc2ccc([C@H]3OCC(=O)N[C@@H]3CO)cc2)c1 | 38.6* | 5.0 | 15.7 | 37.4*
Cc1cc2c3c([nH]c2cc1S(=O)(=O)NCCc1ccccc1)CC(C)(C)CC3=O | -0.1 | -0.1 | 0.2 | -0.2
SMILES | USP17 inh | USP28 inh | USP8 inh | USP30 inh
CCC(=O)c1cn(CC(=O)Nc2cccc(C)c2)c2ccccc12 | 7.2 | 7.2 | 0.2 | 0.5
c1ccc(SCc2cc(N3CCOCC3)nc(-c3ccncc3)n2)cc1 | -11.4 | -20.6 | -233.8 | -5.0
Cc1cc(-c2ccc(C)c(S(=O)(=O)N3CC(=O)Nc4ccccc43)c2)on1 | 46.7* | 25.5 | -1.3 | 8.7
O=C1COC2(CCN(c3ncc(F)cn3)CC2)CN1Cc1ccccc1 | -50.7 | -32.5 | -153.7 | -78.5
CCn1c(Cn2cccn2)nc2cc(NC(=O)C3CCCCC3)ccc21 | -59.6 | 37.6* | -1.2 | 12.5
COc1ccccc1NS(=O)(=O)c1ccc(-c2c(C)noc2C)cc1 | -15.6 | 2.2 | -3.9 | -9.6
Cc1cccc(N2CCN(C(=O)CCn3c(=O)[nH]c4ccccc4c3=O)CC2)c1C | 45.8* | 10.2 | -13.2 | 35.6*
CCOc1ccc(-n2ccc3nc(N4CCc5ccccc5C4)ncc3c2=O)cc1 | 0.4 | 0.5 | 7.3 | 3.0
COc1cccc(/C=C/C(=O)NCc2nnc3c(C(F)(F)F)cc(Cl)cn23)c1 | -13.9 | -5.8 | -3.8 | -42.0
COC(=O)c1cccc(Nc2c(-c3ccccc3O)nc3cnccn23)c1 | -7.7 | · | -8.4 | ·
CN(Cc1ccccc1)S(=O)(=O)c1ccc(NC(=O)c2ccc(Cl)cc2)cc1 | 15.5 | -3.7 | 3.6 | 31.1*
CC(=O)c1ccc(N2CCN(CC(=O)Nc3ccc4c(c3)OCO4)CC2)cc1 | 12.3 | -0.2 | 13.7 | 1.0
COc1ccccc1-c1nc2c3c(C)c(C)n(-c4ccc(Br)cn4)c3ncn2n1 | 51.1* | -12.2 | 14.2 | -148.7
Fc1cccc(Cl)c1CSc1nnc(C2CCNCC2)o1 | 7.7 | 15.1 | -15.3 | 24.5
COc1ccc(-c2cc3nc([C@H](C)NC(=O)CC4CCCC4)nn3cn2)cc1 | 18.2 | 0.1 | 2.6 | 7.9
CCOc1ccc(Oc2ccc(NC(=O)COc3ccc(C(=O)c4ccccc4)cc3)cc2)cc1 | 7.2 | 3.2 | -20.4 | 15.8
COc1cccc(NC(=O)c2nn(-c3cccc(F)c3)c(OC)cc2=O)c1 | 4.7 | 10.6 | 20.9 | 9.3
c1ccc(-c2cc3nc(NCCc4ccccn4)ccn3n2)cc1 | -22.4 | -5.4 | -32.3 | -29.7
Cc1cc(OCC(=O)Nc2ccccc2F)nc(N2CCCC(C)C2)n1 (stereo not given) | 18.3 | 6.9 | 14.6 | 46.8*
CO[C@H]1CC[C@H](O)c2c1oc1c3c4c(c(O)c1c2=O)-c1c(cc2c(Cl)c(C)n(N)c(=O)c2c1O)C[C@@H]4OCO3 | 62.3* | 59.0* | 25.6 | 0.5
COc1ccc(C2C3=C(CC(C)(C)CC3=O)Nc3ccccc3N2C(=O)c2ccccc2)cc1 (stereo not given) | 35.3* | -6.9 | -1.0 | -5.1
CCOc1ccc(/C=C/C(=O)Nc2nnc(C)s2)cc1 | 30.6* | -8.4 | 24.1 | -64.8
O=C(NCC(c1cccnc1)N1CCc2ccccc2C1)C(=O)Nc1ccc2c(c1)OCO2 (stereo not given) | 74.5* | -5.8 | 24.4 | -5.8
COc1ccc2[nH]c3c(N4CCN(c5ccccc5F)CC4)ncnc3c2c1 | 41.4* | 6.6 | 16.5 | 10.2
COc1ccccc1OCC(O)CNc1c(C)c(C)nc2cc(-c3nccn3C)nn12 (stereo not given) | -13.9 | -9.2 | -30.9 | 0.2
Cc1cc(OCC(=O)Nc2ccccc2)nc(N2CCCCCC2)n1 | 12.7 | 18.3 | 20.7 | 26.4
Cn1c(=O)sc2cc(NC(=O)c3ccc(Br)cc3)ccc21 | 58.8* | -2.5 | 2.7 | -49.0
O=S(=O)(c1ccccc1)n1nc(-c2ccccc2)nc1NCc1ccccc1Cl | 14.9 | 3.0 | 10.9 | 1.2
CCc1nc2c3cnn(-c4ccc(C)c(C)c4)c3ncn2n1 | 3.8 | -18.2 | -2.3 | -48.2
